Assay outcomes from PubChem BioAssay.
CCT modulator: High-Throughput Screening for Modulators of Cytosolic Chaperonin Activity; purified chaperonin ATPase assay, HTRF ADP detection, 30 min; activity change, % (concentration not given with the values), hits read low; 360,000 tested, 0.3% active; AID 651819, 2012; in the data active = activity change below about -30%
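TRiC (40 or 20 nM final, by batch activity) in 30 mM Tris pH 7.4, 100 mM KCl, 5 mM MgCl2, 1 mM DTT was treated with compound at 76 uM single dose, then 10 uM ATP, 30 min at 37 °C. ADP was read by HTRF Transcreener.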
VDR inhibitor: Inhibitors of the vitamin D receptor (VDR): qHTS; Vitamin D3 receptor (Homo sapiens), P11473; VDR-SRC2-3 peptide fluorescence polarization, 2 h; Potency, µM, actives largely listed as inhibitors; 400,000 tested, 0.93% active
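After 23 nl compound addition and a short centrifugation, plates sat for 2 hours at ambient temperature; polarization of fluorescence then indicated loss of VDR binding to peptide SRC2-3.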
Mm-Cpn inhibitor: Inhibitors of TCP-1 ring complex (TRiC) of Methanococcus maripaludis (MmCpn): qHTS; Potency, µM (series often up to 76.9 µM), hits mostly inhibitors; purified Mm-Cpn ATPase, ADP Transcreener TR-FRET; 330,000 tested, 0.031% active; AID 504842, 2011; note: nearly all actives have a fitted effect of over 80% in size
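ATPase read-out: TR-FRET ADP immunoassay (anti-ADP Eu cryptate vs ADP-d2), ex 320 nm, em 590/665 nm; signal drops as ADP forms. Enzyme 25 nM, ATP 10 uM, 30 min at 37°C after 10 min compound preincubation.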
Sfp inh: qHTS Assay for Inhibitors of Bacillus subtilis Sfp phosphopantetheinyl transferase (PPTase). 4'-phosphopantetheinyl transferase ffp (Bacillus subtilis), Q9F4F7. Potency, µM, most hits filed as inhibitors. Biochemical Sfp PPTase activity, qHTS. 310,000 tested, 3.5% active;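 note: the enzyme is Sfp with the accession as filed and its product quenches rhodamine fluorescence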
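After 15 min at room temperature with compound, 15 nM Sfp received 5 uM rhodamine-CoA plus 12.5 uM BHQ-2-ybbR (50 mM Hepes pH 7.6, 10 mM MgCl2). Rate came from the fluorescence difference over 30 min, ex 525/em 598 nm.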
PLK1 PBD inh: qHTS for Inhibitors of PLK1-PDB (polo-like kinase 1 - polo-box domain): Primary Screen; Serine/threonine-protein kinase PLK1 (Homo sapiens), P53350; Plk1 PBD binding of FITC phosphopeptide, fluorescence polarization; Potency, µM, hits mostly inhibitors; 360,000 tested, 2.8% active; note: series mostly up to about 57 µM; nearly all actives have a fitted effect of over 65% in size
Target sequence (P53350 whole entry, looked up, the tested form may be a part): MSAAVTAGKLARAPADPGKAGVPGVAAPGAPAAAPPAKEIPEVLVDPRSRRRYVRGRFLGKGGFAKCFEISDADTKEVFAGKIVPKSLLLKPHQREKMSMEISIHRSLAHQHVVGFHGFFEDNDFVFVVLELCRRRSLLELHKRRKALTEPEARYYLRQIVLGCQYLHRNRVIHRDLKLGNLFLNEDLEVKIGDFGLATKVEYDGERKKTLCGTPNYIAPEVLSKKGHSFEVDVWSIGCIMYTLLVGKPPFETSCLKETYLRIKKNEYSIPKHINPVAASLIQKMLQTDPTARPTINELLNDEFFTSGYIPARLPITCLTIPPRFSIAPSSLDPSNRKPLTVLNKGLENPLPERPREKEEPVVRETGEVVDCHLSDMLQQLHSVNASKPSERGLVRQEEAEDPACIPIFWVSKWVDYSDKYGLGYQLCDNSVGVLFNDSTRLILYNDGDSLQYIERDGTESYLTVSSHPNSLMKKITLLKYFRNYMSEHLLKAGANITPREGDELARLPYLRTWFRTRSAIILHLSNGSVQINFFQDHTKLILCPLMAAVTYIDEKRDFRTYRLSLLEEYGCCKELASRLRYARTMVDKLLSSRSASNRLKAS
G9a inh: qHTS Assay for Inhibitors of Histone Lysine Methyltransferase G9a | Histone-lysine N-methyltransferase EHMT2 (Homo sapiens), Q96KQ7 | G9a H3K9 monomethylation, AlphaScreen, 2 h | 350,000 tested, 8.8% active | Potency, µM (top dose mostly 102 µM), usual class: inhibitors | AID 504332, 2011; note: nearly all actives have a fitted effect of over 75% in size
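Quantitative HTS format: methyltransferase activity on a biotin-tagged H3K9 peptide is measured by AlphaScreen, using a rabbit anti-monomethyl-H3K9 antibody with streptavidin donor and anti-IgG acceptor beads. Final levels are 20 nM enzyme, 500 nM peptide, 20 uM SAM; 2 h RT.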
A number is an active result; 0 = inactive; ? = inconclusive; - = not tested or not shown; ! = not active in a repeat; [ ] = dose if it differs, or a comment. In the library only some 10% were active in any assay of this set; here they are far more common. Unless noted, calls come from the whole dose curve; as a rule, active = well fitted curve in the direction sought with a large enough effect; inconclusive = small, poorly fitted or top-dose-only effect, or another doubt; inactive = no such curve, though single readings can be large; an effect the other way counts as inactive or inconclusive.

SMILES | CCT modulator | VDR inhibitor | Mm-Cpn inhibitor | Sfp inh | PLK1 PBD inh | G9a inh
Cc1cc(Nc2ccccc2C)n2nc(Cc3ccc(Cl)cc3)nc2n1 | - | 0 | - | - | - | 0
CCn1c(O)c(C=NC2CCCC2)sc1=S | 0 | 0 | 0 | 0 | 0 | ?
OCCCNCc1ccc(N(c2ccccc2)c2ccccc2)cc1 | 0 | 0 | 0 | 0 | 0 | 13µM
CCCCc1nn2c(=O)cc(COC(=O)C3CCCCC3)nc2s1 | - | 0 | - | - | - | 0
C[C@H]1CN(Cc2ccccc2)C(=O)[C@@H]1CC(=O)NCc1ccccc1 | 0 | 0 | 0 | 0 | 0 | ?
Cn1cccc1Cc1nnc(SCC(=O)Nc2nc3ccccc3s2)n1CCc1ccccc1 | 0 | 0 | 0 | 0 | 0 | 0[2.33 µM]
CCOC(=O)c1cc(-c2ccccc2)n(CCCC(=O)Nc2ccccc2C)c1C | - | 0 | - | - | - | 0
COc1cccc2c1C(=O)c1c(O)c3c(c(O)c1C2=O)C[C@@](O)(C(C)=O)C[C@@H]3O[C@H]1C[C@H](N)[C@H](O)[C@H](C)O1 | 0 | ? | 0 | 50µM! | ? | 35µM
COc1ccc2nc(NC(=O)Nc3ccccc3)sc2c1 | 0 | 0 | 0[15.4 µM] | 0 | 0 | ?
COc1ccc2c(c1)c(C(=O)CN1CCN(c3ccccc3)CC1)c(C)n2C | 0 | 0 | 0 | 0 | 0 | 35µM
O=S(=O)(c1ccc2c(c1)CCCN2)N1CCCC1 | 0 | 0 | 0 | - | 0 | 0[2.33 µM]
Cc1oc2ccc(O)c(CN3CCCC3)c2c1C(=O)Nc1ccc(C(C)C)cc1 | - | 0 | - | - | - | 0
Cc1nc(N2CCOCC2)c2nc(-c3ccccc3)n(CCCN3CCCCC3C)c2n1 (stereo unspecified) | - | - | - | 0 | - | -
COc1ccc(-c2nc3c(c(SCC(=O)Nc4cccc(O)c4)n2)Cc2c(CO)cnc(C)c2O3)cc1 | 0 | 0 | 0 | 0 | 0 | 11µM!
Cc1nn2c(=O)cc(COc3ccc(/C=C(\C#N)C(=O)Nc4ccc(F)cc4)cc3)nc2s1 | - | 0 | - | - | - | 0
O=C(CSc1nnc2c(n1)[nH]c1ccccc12)Nc1ccc2c(c1)OCO2 | 0 | 0 | 0 | 45µM | 27µM | 1.8µM
Cc1ccc2sc(N3CCN(C(=O)C4COc5ccccc5O4)CC3)nc2c1C (stereo unspecified) | - | 0 | - | - | - | 0
CCOC(=O)c1cc2c(=Cc3ccc(N(C)C)cc3)c3ccccc3n2[n+]1C | 0 | ? | - | - | 13.4µM | -
CCc1nc2ccccc2c(NC(=O)CN2CCC(C)CC2)c1C | 0 | 0 | 0 | 0 | 0 | 2.8µM
Cc1ccc(C)c(N2CCN(C(=O)CN3C(=O)COc4ccc(S(=O)(=O)N5CCOCC5)cc43)CC2)c1 | - | 0 | - | - | - | 0
COc1ccc(CCN2CC(C(=O)NCCc3cnn(C)c3)CCC2=O)cc1 (stereo unspecified) | 0 | ? | 0 | 0 | 12µM | 0
CCc1cccc(NC(=O)CSCc2nc3sc(C)c(C)c3c(=O)[nH]2)c1 | 0 | 0 | 0 | - | 0 | 0[12.7 µM]
COC(=O)C/C=C\[C@H](C)[C@@H](OC)c1ccccc1Br | - | - | - | 0 | - | -
Cc1ccc(/C=C2\CC(C)CC3=C2NC(=S)NC3c2ccc(C)cc2)cc1 (stereo unspecified) | 0 | ? | 0 | ? | ? | ?
CCc1nn(C(C)C(=O)NCCc2ccccc2)c(=O)c2cc3occc3n12 (stereo unspecified) | 0 | 0 | 0 | 0 | 0 | -
SMILES | CCT modulator | VDR inhibitor | Mm-Cpn inhibitor | Sfp inh | PLK1 PBD inh | G9a inh
CN1CCc2c(sc3c2C(=O)NC(c2ccc(-c4ccc(Cl)cc4)o2)N3)C1 (stereo unspecified) | 0 | 0 | 0 | 50.1µM | 0 | -
CC(C)c1ccc(CN(Cc2ccco2)c2cnc(S(C)(=O)=O)nc2C(=O)Nc2ccc(F)cc2)cc1 | - | 0 | - | - | - | 0
CCCCN(CC)CCCNC(=S)Nc1ccc2nc(N3CCN(C)CC3)cc(C)c2c1 | 0 | 0 | 0 | 0 | 0 | 40µM
Cc1ccccc1-n1c(SCC(=O)c2cc(C)n(C)c2C)nnc1-c1ccncc1 | 0 | 0 | 0 | 0 | 0 | 71µM
Cc1cc(C)cc(-n2ccnc2SCC(=O)c2c(N)n(C3CC3)c(=O)[nH]c2=O)c1 | 0 | 0 | 0 | - | 0 | 2.51µM
Cc1ccccc1OCCCN1CCCC1 | 0 | 0 | 0 | 0 | 0 | 40µM
c1cc(N2CCCC2)ccc1C(c1nnnn1C1CCCCC1)N1CCOCC1 (stereo unspecified) | 0 | 0 | 0 | ? | 0 | 10µM
O=C(CSc1nn(-c2ccc(Cl)cc2)c(=S)s1)N1CCN(C(=O)c2ccco2)CC1 | 0 | 0 | 0 | 0 | 0 | 79µM
